# This is a sample that favours compounds with a hit; in the whole collection about 6.2% have one here.
# ATXN2 expr inh: inhibitors of ATXN2 expression | Potency, µM (doses to about 57 µM), for the others: at the top dose activity change, negative = inhibition, most hits filed as inhibitors | 360,000 compounds, 0.72% hits | HEK-293 ATXN2-luciferase reporter, luminescence, 24 h | AID 1745845; further: on the % scale 0 is the no-effect control and ±100 the full control effect; nearly all actives have a fitted effect of over 55% in size
#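 ATXN2-luciferase reporter cells (luciferase flanked by upstream and downstream ATXN2 gene portions) were treated 24 h at 37 °C with compounds at up to 57 uM. SteadyGlo luminescence gave expression; GF-AFC fluorescence gave viability.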
# KB-3-1 tox: KB-3-1 parental cell cytotoxicity | KB-3-1 viability, CellTiter-Glo ATP luminescence, 72 h | Potency, µM (highest dose often 46.1 µM), most hits filed as cytotoxic | 400,000 compounds, 1.4% hits; further: on the % scale 0 is the no-effect control and ±100 the full control effect; nearly all actives have a fitted effect of over 60% in size
#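 Cytotoxicity measured as CellTiter-Glo luminescence after 72 h at 37 C. Compound titrations were pinned onto drug-naive KB-3-1 parental adenocarcinoma cells grown in DMEM with 10% FBS, and normalized data fitted to concentration-response curves.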
# HT1080-NT tox: kills 2HG-producing HT-1080-NT fibrosarcoma cells. HT-1080-NT fibrosarcoma viability, CellTiter-Glo ATP luminescence, 48 h. 360,000 compounds, 1.6% hits. Potency, µM (series often up to 46.1 µM), for the others: top-dose activity, negative = less viability, most hits filed as cytotoxic;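 further: NT is the 2HG producing partner of a matched IDH1 knockdown line; 0% = DMSO-treated cells and -100% = media-only wells without cells; nearly all actives have a fitted effect of over 55% in size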
#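 Fibrosarcoma NT cells, 750 per well in 5% FBS RPMI, were exposed to compound for 48 hours. Viability: CellTiter-Glo luminescence.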
# KB-V1 MDR tox: kills drug-selected multidrug resistant KB-V1 cells; KB-V1 MDR cells viability, CellTiter-Glo, 72 h; 400,000 compounds, 3.4% hits; Potency, µM (doses to about 46.1 µM), most hits filed as cytotoxic; further: on the % scale 0 is the no-effect control and ±100 the full control effect; nearly all actives have a fitted effect of over 60% in size
#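 Cytotoxicity via CellTiter-Glo luminescence after 72 h compound exposure at 37 degrees C. Cells: drug-selected KB-V1 line, DMEM phenol-red free plus 10% FBS. Compounds tested at multiple concentrations; normalized data fitted to concentration-effect curves.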
# S2 tox: reduces viability in counter-screen for ATXN expression inhibitors | S2 cells (HEK-293 line with an ATXN2-luciferase reporter) viability, CellTiter-Fluor protease fluorescence, 24 h | Potency, µM (highest dose often 56.7 µM), hits mostly cytotoxic | 400,000 compounds, 0.49% hits | AID 651635; further: nearly all actives have a fitted effect of over 40% in size
# HT1080 IDH1KD tx: kills HT-1080 cells with IDH1 knockdown; HT-1080 IDH1 knockdown viability, ATP luminescence, 48 h; Potency, µM (doses to about 46.1 µM), for inactives: top-dose activity, negative = toxicity, hits mostly cytotoxic; 360,000 compounds, 2% hits; AID 686971;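 further: 0% = DMSO wells and -100% = cell-free medium wells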
#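 IDH1KD HT-1080 cells, 750/well, RPMI + 5% FBS; compound pinned after 2 h settling; 48 h, 37 °C; CellTiter-Glo luminescence; % activity normalised to DMSO and no-cell wells; curves fitted, classed by r2 and efficacy.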
# The depositor's hits bear a star; i = inactive; ? = inconclusive; nt = no result shown; [ ] = dose if it differs, or a comment. The call rests on the fitted dose curve; in most records, active means well fitted curve in the direction sought with a large enough effect; inconclusive means small, poorly fitted or top-dose-only effect, or another doubt; inactive means no such curve, though single readings can be large; an effect the other way counts as inactive or inconclusive. Potency means the concentration at half of the fitted maximal effect.
SMILES,ATXN2 expr inh,KB-3-1 tox,HT1080-NT tox,KB-V1 MDR tox,S2 tox,HT1080 IDH1KD tx
COC(=O)c1ccc2c(C(=Nc3ccc(N(C)C(=O)CN4CCN(C)CC4)cc3)c3ccccc3)c(O)[nH]c2c1,24µM*,nt,nt,nt,nt,nt
O=C(COC(=O)c1ccccc1NS(=O)(=O)c1cccs1)NCC12CC3CC(CC(C3)C1)C2,1%,i,3%,15µM*,?,-9%
CCN(CC)CCSc1nc2c([nH]1)c(=S)n(C)c(=O)n2C,8%,i,7%,i,i,5%
COc1ccc(-n2c(-c3ccc(Cl)cc3)c[n+]3c2CCCCC3)cc1,?,i,?,i,?,?
Cc1ccc(-c2cc(C(F)F)n3ncc(C(=O)N4CCc5ccccc54)c3n2)cc1,nt,i,2.9µM*,5.8µM*,?,2.3µM*
Cc1ccc(N=Cc2nc(/C=C/c3cccc([N+](=O)[O-])c3)oc2O)cc1,?,i,22%,16µM*,nt,7%
CC(=O)Oc1ccccc1C(=O)C=Cc1cccc([N+](=O)[O-])c1,?,15µM*,?,5.8µM*,nt,16µM*
CC(C)c1ccc(NC(=S)NC2CCCCCC2)cc1,3%,i,5%,i,i,?
COc1ccc(-c2nnc(SCCC(=O)O)n2-c2ccccc2)cc1,0%,18µM*,1%,i,?,29%
CCCOC(=O)C(=O)NNc1ccccc1,-13%[11.3 µM],?,3.7µM*,i,i,5.2µM*
CCCN(CCC)CCNC(=O)c1cc(-c2ccc(Br)s2)nc2ccccc12,0%,i,nt,i,32µM*,nt
Cc1ccc2nc(CN3CCN(S(=O)(=O)c4ccccc4)CC3)oc2c1,-10%,i,nt,i,?,nt
CCOc1ccc(NC(=O)CSc2nnc(-c3ccccc3)n2N)cc1,-4%,i,-25%,i,i,-7%
COc1ccccc1/C=C/C=N/n1c(-c2ccccc2)n[nH]c1=S,-15%,i,1%,i,i,-3%
O=C1CC[C@@H](C(=O)NCC2Cc3cc(Cl)cc(-c4ccc5[nH]ccc5c4)c3O2)N1 (some centres undefined),nt,nt,nt,nt,i,nt
CC(=O)O[C@H]1CC[C@@]2(C)C(=CC[C@@H]3[C@@H]2CC[C@]2(C)C(C(C)=O)=CC[C@@H]32)C1,3%,nt,nt,nt,i,nt
COc1ccc(OC)c(C(=O)c2ccc(C(=O)c3cc(OC)ccc3OC)cc2)c1,?,i,-4%,i,i,0%
O=C(Nc1cc(Sc2nc3ccccc3s2)cc([N+](=O)[O-])c1)c1ccccc1,-23%,?,-22%,?,i,-25%
C[C@@H](N)C(=O)N[C@H]1CCC2C3CC=C4C[C@@H](O)CC[C@]4(C)C3CC[C@@]21C (some centres undefined),1%,i,-5%,i,i,-6%
CCOC(=O)C1CCCN(C(=O)/C=C/c2ccc(Cl)cc2)C1 (centres undefined),-6%,i,4%,i,i,0%
COc1cccc(C2=NN(S(C)(=O)=O)C(c3cn(-c4ccccc4)nc3-c3cccs3)C2)c1 (centres undefined),16%,i,nt,i,i,nt
Clc1ccc(CSc2nc3ccncc3[nH]2)cc1,-12%,?,-22%,i,i,?
COc1ccc(CCNC(=O)c2cc3n(n2)CCCN(Cc2ccc(C)cc2)C3=O)cc1OC,-19%,i,nt,i,i,nt
O=C(Nc1cccc2ccccc12)/C(=C/c1ccc([N+](=O)[O-])cc1)NC(=O)c1ccccc1,-12%,i,-3%,4.6µM*,i,-10%
O=C(NC1CCCCC1)N1CCN(c2nc(-c3ccccc3)cs2)CC1,?,i,-25%,12µM*,?,?
SMILES,ATXN2 expr inh,KB-3-1 tox,HT1080-NT tox,KB-V1 MDR tox,S2 tox,HT1080 IDH1KD tx
O=C(N/N=C/c1ccc[nH]1)c1ccccc1O,45%,?,-15%,5.2µM*,i,-11%
COc1cc2cnc(-c3ccccc3)c(-c3cccc(C(F)(F)F)c3)c2cc1OC,?,?,12%,?,?,7%
Cc1ccc(Cc2c(C3CCCCC3)nc3ccc(Br)cn23)cc1,-26%,i,?,i,?,?
Cc1ccc2ccc(C(Nc3ccccc3)c3ccc(C(C)C)cc3)c(O)c2n1 (centres undefined),nt,15µM*,?,?,nt,?
COC1=CC(=O)c2ccccc2C1=O,28µM*,16µM*,12µM*,?,i,5.2µM*
COc1ccc([C@H]2CC(=O)C=C(c3ccnc4ccc(Cl)cc34)C2)cc1,0%,?,18µM*,i,?,3.7µM*
COC(=O)/C(=C\c1cc(OC)c(OC)c(OC)c1)c1nc2ccccc2[nH]1,-5%,15µM*,?,?,i,?
CCn1c(-c2ccccc2F)nc2cc(NC(C)=O)cc(C(=O)N3CCCC3c3nccs3)c21 (centres undefined),nt,nt,nt,nt,i,nt
COc1cc(=O)n2c(c1C(=O)N(C)Cc1nonc1C)CCN(Cc1ccccc1F)CC2,nt,nt,nt,nt,i,nt
CCOc1ccc(CCN2C(=S)N([C@@H](CC(C)C)CN3CCC[C@@H]3CN3C(=S)NC[C@@H]3CC(C)C)C[C@@H]2Cc2ccc(O)cc2)cc1,?,?,23µM*,i,13µM*,16µM*
Cc1cc(C)nc(N2CCCC(C(=O)NCCc3ccc(F)cc3)C2)n1 (centres undefined),-9%,i,7%,18µM*,i,-11%
O=C(Nc1nc2ccccc2s1)c1cc(-c2ccccc2)nn1-c1ccccc1,67%,?,-29%,21µM*,i,?
CC1CCC(C(C)C)C(OCC(O)CN2CCN(Cc3ccccc3)CC2)C1 (centres undefined),-16%,?,23µM*,?,i,?
CC1CCN(c2ccc(-c3cccc(NS(=O)(=O)c4ccc(Cl)s4)c3)nn2)CC1,20%,i,nt,i,?,nt
C[C@]12CC[C@@H]3c4ccc(O)cc4C[C@@H](CCCCCCCCCS(=O)CCCC(F)(F)C(F)(F)F)[C@H]3[C@H]1CC[C@H]2O (some centres undefined),-7%,nt,nt,nt,nt,nt
O=C(NCc1ccccc1Cl)c1ccc(CSCc2ccccc2Cl)o1,nt,i,nt,i,nt,nt
CCOc1cccc(-c2nnc3sc(-c4cccs4)nn23)c1,-19%,i,-3%,5.2µM*,i,8%
CCC(C)n1c(=O)c(C(=O)Nc2ccccc2S(N)(=O)=O)c(O)c2ccccc21 (centres undefined),?,16µM*,?,?,?,?
C=CCN(CC=C)Cc1cc(=O)oc2ccc3ccccc3c12,-19%,?,?,i,?,?

# Screening results: PubChem, National Center for Advancing Translational Sciences (NCATS)
